In PubChem BioAssay (EPA / NIEHS) one finds outcome and AC50 data, which are given here for 40 compounds.

Calls of active or inactive are those of the source. The calls were made as follows: active = hit-call score of the fitted dose curve at least 0.9, where 1 is the maximum; inactive = score below 0.9.

The assay is described as follows: ATG_M_32_CIS: Attagene CIS-FACTORIAL HepG2 Assay for M32 Transcription Factor (Internal Marker) (AID 2282949).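 Also: background control marker of the multiplexed CIS panel rather than a real target.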 As to conditions: HepG2 Attagene cis-factorial M32 reporter, mRNA; actives raise or lower the signal. As to the method:
ATG_CIS is a cell-based, multiplexed-readout assay that uses HepG2, a human liver cell line, with measurements taken at 24 hours after chemical dosing in a 24-well plate.ATG_M_32_CIS is one of 52 assay component(s) measured or calculated from the ATG_CIS assay. It is designed to make measurements of mRNA induction, a form of inducible reporter, as detected with fluorescence intensity signals by Reverse transcription polymerase chain reaction (RT-PCR) and Capillary electrophoresis technology.Data from the assay component ATG_M_32_CIS was analyzed into 1 assay endpoint. This assay endpoint, ATG_M_32_CIS, was analyzed with bidirectional fitting relative to DMSO as the negative control and baseline of activity. Using a type of inducible reporter, measures of mRNA for gain or loss-of-signal activity can be used to understand the background control at the transcription factor-level as they relate to the gene . Furthermore, this assay endpoint can be referred to as a secondary readout, because this assay has produced multiple assay endpoints where this one serves a background control function. To generalize the intended target to other relatable targets, this assay endpoint is annotated to the background measurement intended target family, where the subfamily is internal marker.
Human liver HepG2 cells are transiently transfected with multiple reporter transcription units (MRTUs) in 6-well plates using FuGene 6 reagent (Roche; 3 ml FuGene/1 mg DNA). The MRTU constructs are regulated by a cis-regulating element (promoter). […] A major difference between the CIS and TRANS system is that in CIS activities of endogenous TFs are measured, whereas the TRANS assay evaluates changes in activities of exogenous, chimeric NR-Gal4 proteins. […] At the end of 24 hour incubation, total RNA was isolated using TriZol reagent (Invitrogen). The isolated RNA is then reverse-transcribed using oligo(dT) primer and Mo-MLV reverse transcriptase (Invitrogen) with DNAse I (Ambion) treatment for 30 min. The one-tenth of the produced cDNA was amplified by PCR using Taq DNA polymerase (Invitrogen) and two reporter sequence-specific primers. The PCR products were fluorescently labeled by primer extension with 6-arboxyfluorescein (6-FAM) 5'-labeled reporter sequence-specific primer (2 min at 95 C, 20 s at 68 C and 10 min at 72 C) and these products were digested with 5U of HpaI (New England Biolabs) for 2h at 37 C. The fragments were purified using Qiaquick PCR columns (Qiagen), analyzed on an ABI 3130xL genetic analyzer (Applied Biosystems) with peak positions identified by using a set of X-rhodamine (ROX)-labeled MapMarker1000 molecular weight standards (BioVentures). The raw capillary electrophoresis data was processed using Attagraph software (Attagene).
Consider `CCCCCCCC=O`, for which the result was inactive.
On to `Cc1nc(C)nc(N2C[C@@H](C)N(c3ccnc([C@@H](C)O)n3)[C@@H](C)C2)n1`, for which the compound was called inactive.
For the compound `CCCCCCCCCCC`, the outcome was inactive.
`CCCCOC(=O)CCCCCCCCC(=O)OCCCC`: the compound was called inactive.
On the same count and under the same terms, the same measure for `COc1cccc2c1C(=O)c1c(O)c3c(c(O)c1C2=O)C[C@@](O)(C(=O)CO)C[C@@H]3O[C@H]1C[C@H](N)[C@H](O)[C@H](C)O1`: “inactive”; for `O=C(O)CCCCC(=O)O`: “inactive”.
On to `COc1cc(/C=C/C(=O)CC(=O)/C=C/c2ccc(O)c(OC)c2)ccc1O`, for which the call was inactive.
Turning to `CCCCCCCCCCCCCCCCCC(=O)O`, the outcome was inactive.
For the compound `CCCCCCCCCCCC(=O)OC`, the compound was classed as inactive.
On to `CN[C@H]1CC[C@@H](c2ccc(Cl)c(Cl)c2)c2ccc(S(N)(=O)=O)cc21`, for which the compound was called inactive.
With `CC1(C)NC(=O)NC1=O`, the compound was called inactive.
Regarding `O=c1[nH]cc(F)c(=O)[nH]1`, the outcome was inactive.
As for `CC=Cc1ccc(O)c(OC)c1`, the compound was called inactive.
With `COCCOC[C@H](CC1(C(=O)NC2CCC(C(=O)O)CC2)CCCC1)C(=O)Oc1ccc2c(c1)CCC2` (stereo not given in full), the call was inactive.
Turning to `Cc1cccc(C)c1O`, the compound was called inactive.
In the case of `Cc1cc(=O)[nH]c(=S)[nH]1`, the compound was called inactive.
`COCCOCCOC`: the compound was called inactive.
With `C=CCc1ccc(O)c(OC)c1`, the call was inactive.
For `Cc1cccc([N+](=O)[O-])c1C`, the compound was called inactive.
Take `Nc1ccccc1N`: the compound was classed as inactive.
For `Cc1cccc(Nc2cc(Cl)nc(SCC(=O)O)n2)c1C`, the compound was called inactive.
Regarding `C=CCOC(=O)c1ccccc1C(=O)OCC=C`, the result was inactive.
Still for that read-out and setting: the result for `Nc1nc(N)c2nc(CNc3ccc(C(=O)N[C@@H](CCC(=O)O)C(=O)O)cc3)cnc2n1` reads “inactive”; that for `COc1cc(-c2nc(NC(=O)c3cc4cc(C)cc(C)c4n3CC(=O)O)sc2CCC2CCCCC2)c(OC)cc1Cl`, “inactive”.
Same read-out and setting: the result for `CCCCCCOCCO` reads “inactive”; that for `Cc1ccc(C)c(C)c1`, “inactive”.
As for `Clc1cc(Cl)c(Cl)cc1Cl`, the result was inactive.
As to `FC(F)(F)C(F)(F)C(F)(F)C(F)(F)C(F)(F)C(F)(F)CCI`, the compound was called inactive.
Regarding `Cc1ccc(Cl)cc1`, the call was inactive.
Usually AC50 stands for the concentration at which the activity in the assay is half-maximal. As for `COc1ccc(S(=O)(=O)N2C(=O)[C@@](c3ccccc3OC)(N3C[C@H](O)C[C@H]3C(=O)N(C)C)c3cc(Cl)ccc32)c(OC)c1`, the AC50 is 133 µM (active).
Regarding `Nc1ccc(S(=O)(=O)c2ccc(N)cc2)cc1`, the compound was classed as inactive.
As to `NC(=O)Cn1c(=O)cc(CCN2CCN(c3nccc4sccc34)CC2)c2ccc(F)cc21`, the outcome was inactive.
Still for that read-out and setting: the result for `CN1CCN(Cc2cc(-c3ccc4[nH]c(=O)oc4c3)co2)[C@@H](c2ccc(F)cc2)C1` reads “inactive”; that for `Cc1cc(NC(=O)C(=O)O)cc(C)c1Oc1ccc(O)c2c1CCC2`, “inactive”; that for `CCCCCCCCCCO`, “inactive”.
As for `Cc1ccc2ncccc2c1`, the call was inactive.
Take `Cc1ccc(C)c(O)c1C`: the compound was called inactive.
For the compound `COc1ccc(C)cc1N`, the compound was called inactive.
As to `Cc1nc(-c2ccc3c(c2)CCN(CCC2CCC(NC(=O)/C=C/c4ccc(F)cc4)CC2)CC3)no1` (stereo not given), the compound was classed as inactive.
Turning to `CC(=O)OCCOCCOCCOC(C)=O`, the compound was classed as inactive.
